# Laboratory results: PMC7862700, “An all-to-all approach to the identification of sequence-specific readers for epigenetic DNA modifications on cytosine”
# Assays:
# Assay in all cases: DAPPL (digital affinity profiling via proximity ligation, sequencing); 10 mM Tris-HCl pH 7.5, 50 mM NaCl, 1 mM DTT, 4% glycerol, room temperature, 30 min; GST-TFs on glutathione beads, 16-mer random dsDNA library, 0.1% formaldehyde crosslink after washing; high values mean tight binding
# FEV = target: T1, FEV (Homo sapiens, UniProt Q99581 1-238); details: protein: recombinant; tags: N-terminal GST; dsDNA, one strand shown
# T1 sequence: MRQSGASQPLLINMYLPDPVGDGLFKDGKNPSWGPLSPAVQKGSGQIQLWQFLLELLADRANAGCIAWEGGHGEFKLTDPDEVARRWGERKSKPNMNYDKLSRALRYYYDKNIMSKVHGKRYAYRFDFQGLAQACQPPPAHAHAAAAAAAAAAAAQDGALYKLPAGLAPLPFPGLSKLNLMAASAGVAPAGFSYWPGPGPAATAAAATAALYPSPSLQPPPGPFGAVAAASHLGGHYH
# Outline: (§1)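 Yeast served to express human transcription factors as GST fusions, which were then captured on glutathione beads and labelled with DNA barcodes. Pooled with a tag-only sample, they were incubated with 200 nmole of a 16-mer random double-stranded DNA library for 30 min at room temperature in Tris/NaCl/DTT/glycerol buffer, washed, crosslinked with 0.1% formaldehyde, ligated by proximity, amplified by PCR and sequenced. Dividing each hexamer's read frequency for a factor by its frequency for the tag-only sample gives the binding signal.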
# ETV5 = ETV5 (Homo sapiens, UniProt P41161 1-510); details: protein: recombinant; tags: N-terminal GST; dsDNA, one strand shown
# Outline: as §1
# HSF1 = HSF1 (Homo sapiens, UniProt Q00613 1-529); details: protein: recombinant; tags: N-terminal GST; chain copies: 3; dsDNA, one strand shown
# Outline: as §1
# SPIC = target: T2, SPIC (Homo sapiens, UniProt Q8N5J4 1-248); details: protein: recombinant; tags: N-terminal GST; dsDNA, one strand shown
# T2 sequence: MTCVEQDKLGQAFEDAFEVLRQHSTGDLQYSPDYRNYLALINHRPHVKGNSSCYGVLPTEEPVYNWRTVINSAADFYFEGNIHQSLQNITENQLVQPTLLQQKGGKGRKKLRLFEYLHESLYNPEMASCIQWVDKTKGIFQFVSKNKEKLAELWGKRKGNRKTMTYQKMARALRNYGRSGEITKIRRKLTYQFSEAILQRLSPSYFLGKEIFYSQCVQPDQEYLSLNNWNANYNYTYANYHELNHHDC
# Outline: as §1
# ELF4 = ELF4 (Homo sapiens, UniProt Q99607 1-663); details: protein: recombinant; tags: N-terminal GST; dsDNA, one strand shown
# Outline: as §1
# ELK4 = target: T3, ELK4 (Homo sapiens, UniProt P28324-2 1-405); details: protein: recombinant; tags: N-terminal GST; dsDNA, one strand shown
# T3 sequence: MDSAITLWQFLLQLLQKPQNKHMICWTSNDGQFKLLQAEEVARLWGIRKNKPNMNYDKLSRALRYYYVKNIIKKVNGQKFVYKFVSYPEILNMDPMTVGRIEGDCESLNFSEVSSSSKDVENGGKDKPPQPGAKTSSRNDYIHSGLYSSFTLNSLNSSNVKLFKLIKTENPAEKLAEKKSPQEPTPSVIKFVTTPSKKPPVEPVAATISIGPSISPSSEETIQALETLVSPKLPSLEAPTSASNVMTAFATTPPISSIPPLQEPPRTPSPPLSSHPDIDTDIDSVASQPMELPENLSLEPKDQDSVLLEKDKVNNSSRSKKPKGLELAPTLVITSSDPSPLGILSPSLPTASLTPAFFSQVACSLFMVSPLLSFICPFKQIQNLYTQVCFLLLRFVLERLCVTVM
# Outline: as §1
# ETV2 = target: T4, ETV2 (Homo sapiens, UniProt O00321 1-342); details: protein: recombinant; tags: N-terminal GST; dsDNA, one strand shown
# T4 sequence: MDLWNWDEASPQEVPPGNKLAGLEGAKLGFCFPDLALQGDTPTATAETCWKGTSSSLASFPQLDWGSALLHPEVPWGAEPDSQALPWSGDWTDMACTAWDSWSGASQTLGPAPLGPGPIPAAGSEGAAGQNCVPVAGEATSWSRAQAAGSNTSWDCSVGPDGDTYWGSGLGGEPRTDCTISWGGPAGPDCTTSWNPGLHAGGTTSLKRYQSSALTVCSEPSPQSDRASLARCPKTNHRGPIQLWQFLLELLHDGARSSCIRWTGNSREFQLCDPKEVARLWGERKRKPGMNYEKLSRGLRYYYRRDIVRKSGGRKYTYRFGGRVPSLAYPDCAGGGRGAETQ
# Outline: as §1
# ELF3 = target: T5, ELF3 (Homo sapiens, UniProt P78545 1-371); details: protein: recombinant; tags: N-terminal GST; dsDNA, one strand shown
# T5 sequence: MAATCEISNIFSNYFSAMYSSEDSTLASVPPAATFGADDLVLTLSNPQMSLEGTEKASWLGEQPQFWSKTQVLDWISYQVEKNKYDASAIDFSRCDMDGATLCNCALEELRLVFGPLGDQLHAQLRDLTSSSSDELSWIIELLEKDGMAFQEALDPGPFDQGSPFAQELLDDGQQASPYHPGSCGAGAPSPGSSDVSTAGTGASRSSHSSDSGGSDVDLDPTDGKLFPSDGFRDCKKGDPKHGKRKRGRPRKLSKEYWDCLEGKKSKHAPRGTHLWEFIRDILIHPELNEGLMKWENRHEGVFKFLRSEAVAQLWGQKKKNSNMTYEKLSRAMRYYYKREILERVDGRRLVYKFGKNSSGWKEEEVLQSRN
# Outline: as §1
# CRX = CRX (Homo sapiens, UniProt O43186 1-299); details: protein: recombinant; tags: N-terminal GST; dsDNA, one strand shown
# Outline: as §1
# ETV1 = ETV1 (Homo sapiens, UniProt P50549 1-477); details: protein: recombinant; tags: N-terminal GST; dsDNA, one strand shown
# Outline: as §1
# ERF = target: T6, ERF (Homo sapiens, UniProt P50548 1-548); details: protein: recombinant; tags: N-terminal GST; dsDNA, one strand shown
# T6 sequence: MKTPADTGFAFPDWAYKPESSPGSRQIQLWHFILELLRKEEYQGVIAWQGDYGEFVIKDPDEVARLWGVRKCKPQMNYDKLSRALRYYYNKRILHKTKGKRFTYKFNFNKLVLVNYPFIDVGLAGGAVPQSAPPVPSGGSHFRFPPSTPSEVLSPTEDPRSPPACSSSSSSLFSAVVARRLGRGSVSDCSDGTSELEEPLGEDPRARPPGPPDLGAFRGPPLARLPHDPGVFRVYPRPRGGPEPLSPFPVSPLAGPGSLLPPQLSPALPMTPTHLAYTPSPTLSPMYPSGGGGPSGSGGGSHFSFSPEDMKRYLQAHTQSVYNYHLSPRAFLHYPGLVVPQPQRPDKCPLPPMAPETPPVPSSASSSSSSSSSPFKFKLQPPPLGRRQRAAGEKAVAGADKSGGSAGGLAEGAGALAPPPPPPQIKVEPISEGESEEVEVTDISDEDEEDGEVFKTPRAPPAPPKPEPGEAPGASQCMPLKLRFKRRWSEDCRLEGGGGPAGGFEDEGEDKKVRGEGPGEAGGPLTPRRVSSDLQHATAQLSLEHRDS
# Outline: as §1
# ETV3L = target: T7, ETV3L (Homo sapiens, UniProt Q6ZN32 1-361); details: protein: recombinant; tags: N-terminal GST; dsDNA, one strand shown
# T7 sequence: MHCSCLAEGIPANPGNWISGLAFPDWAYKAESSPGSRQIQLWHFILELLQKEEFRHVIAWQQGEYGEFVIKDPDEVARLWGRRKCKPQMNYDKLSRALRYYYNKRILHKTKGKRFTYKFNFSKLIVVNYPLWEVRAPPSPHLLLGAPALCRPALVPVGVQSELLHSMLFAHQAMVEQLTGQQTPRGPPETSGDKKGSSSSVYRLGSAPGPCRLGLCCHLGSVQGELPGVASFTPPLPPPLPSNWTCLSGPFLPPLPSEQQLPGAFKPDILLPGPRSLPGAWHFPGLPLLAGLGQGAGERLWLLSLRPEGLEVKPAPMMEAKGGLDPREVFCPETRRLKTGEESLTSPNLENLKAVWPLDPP
# Outline: as §1
# ETS2 = target: T8, ETS2 (Homo sapiens, UniProt P15036 1-469); details: protein: recombinant; tags: N-terminal GST; dsDNA, one strand shown
# T8 sequence: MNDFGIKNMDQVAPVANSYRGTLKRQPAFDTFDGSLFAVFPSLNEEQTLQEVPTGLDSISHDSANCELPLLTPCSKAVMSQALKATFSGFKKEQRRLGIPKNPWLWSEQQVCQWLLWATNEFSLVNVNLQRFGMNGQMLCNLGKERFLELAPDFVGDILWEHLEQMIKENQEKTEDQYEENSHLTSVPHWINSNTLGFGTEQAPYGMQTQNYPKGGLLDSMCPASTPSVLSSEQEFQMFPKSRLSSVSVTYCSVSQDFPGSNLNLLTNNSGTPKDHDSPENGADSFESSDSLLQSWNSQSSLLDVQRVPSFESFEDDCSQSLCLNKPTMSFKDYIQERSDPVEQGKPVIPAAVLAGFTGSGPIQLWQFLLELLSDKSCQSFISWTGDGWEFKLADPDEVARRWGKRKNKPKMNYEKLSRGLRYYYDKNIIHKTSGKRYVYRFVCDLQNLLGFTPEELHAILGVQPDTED
# Outline: as §1
# SPDEF = target: T9, SPDEF (Homo sapiens, UniProt O95238 1-335); details: protein: recombinant; tags: N-terminal GST; dsDNA, one strand shown
# T9 sequence: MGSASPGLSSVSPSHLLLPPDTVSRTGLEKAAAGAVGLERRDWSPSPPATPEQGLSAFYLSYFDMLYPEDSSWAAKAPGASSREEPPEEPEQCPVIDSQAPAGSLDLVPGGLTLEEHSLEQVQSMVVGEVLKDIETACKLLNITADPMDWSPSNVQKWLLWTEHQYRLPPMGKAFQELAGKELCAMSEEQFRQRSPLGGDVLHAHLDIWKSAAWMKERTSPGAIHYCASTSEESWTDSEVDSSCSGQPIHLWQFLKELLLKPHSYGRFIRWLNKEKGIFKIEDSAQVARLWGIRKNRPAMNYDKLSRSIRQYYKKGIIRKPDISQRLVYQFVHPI
# Outline: as §1
# ETV7 = target: T10, ETV7 (Homo sapiens, UniProt Q9Y603 1-341); details: protein: recombinant; tags: N-terminal GST; dsDNA, one strand shown
# T10 sequence: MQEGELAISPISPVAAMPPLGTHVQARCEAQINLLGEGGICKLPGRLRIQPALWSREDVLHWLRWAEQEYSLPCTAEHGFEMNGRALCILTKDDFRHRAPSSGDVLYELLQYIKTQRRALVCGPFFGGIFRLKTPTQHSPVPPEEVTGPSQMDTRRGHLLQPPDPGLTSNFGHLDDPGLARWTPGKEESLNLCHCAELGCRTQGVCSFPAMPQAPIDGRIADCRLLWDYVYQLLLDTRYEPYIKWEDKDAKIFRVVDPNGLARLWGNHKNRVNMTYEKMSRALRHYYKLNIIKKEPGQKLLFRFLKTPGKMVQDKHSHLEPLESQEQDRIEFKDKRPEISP
# Outline: as §1
# ELF5 = target: T11, ELF5 (Homo sapiens, UniProt Q9UKW6-2 1-255); details: protein: recombinant; tags: N-terminal GST; dsDNA, one strand shown
# T11 sequence: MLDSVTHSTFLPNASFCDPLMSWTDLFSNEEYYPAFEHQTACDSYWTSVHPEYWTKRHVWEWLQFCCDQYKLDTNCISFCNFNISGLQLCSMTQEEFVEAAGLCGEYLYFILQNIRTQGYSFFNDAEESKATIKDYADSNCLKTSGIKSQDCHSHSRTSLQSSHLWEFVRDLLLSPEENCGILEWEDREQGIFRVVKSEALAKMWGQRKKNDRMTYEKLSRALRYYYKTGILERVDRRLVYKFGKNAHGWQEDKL
# Outline: as §1
# ETV3 = target: T12, ETV3 (Homo sapiens, UniProt P41162-2 1-143); details: protein: recombinant; tags: N-terminal GST; dsDNA, one strand shown
# T12 sequence: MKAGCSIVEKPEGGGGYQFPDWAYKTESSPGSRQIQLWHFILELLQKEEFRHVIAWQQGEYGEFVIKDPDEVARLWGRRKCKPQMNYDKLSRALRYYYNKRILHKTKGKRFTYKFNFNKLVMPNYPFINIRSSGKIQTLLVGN
# Outline: as §1
# ETV6 = ETV6 (Homo sapiens, UniProt P41212 1-452); details: protein: recombinant; tags: N-terminal GST; dsDNA, one strand shown
# Outline: as §1
# Sequence of ETV1 (P50549 whole entry): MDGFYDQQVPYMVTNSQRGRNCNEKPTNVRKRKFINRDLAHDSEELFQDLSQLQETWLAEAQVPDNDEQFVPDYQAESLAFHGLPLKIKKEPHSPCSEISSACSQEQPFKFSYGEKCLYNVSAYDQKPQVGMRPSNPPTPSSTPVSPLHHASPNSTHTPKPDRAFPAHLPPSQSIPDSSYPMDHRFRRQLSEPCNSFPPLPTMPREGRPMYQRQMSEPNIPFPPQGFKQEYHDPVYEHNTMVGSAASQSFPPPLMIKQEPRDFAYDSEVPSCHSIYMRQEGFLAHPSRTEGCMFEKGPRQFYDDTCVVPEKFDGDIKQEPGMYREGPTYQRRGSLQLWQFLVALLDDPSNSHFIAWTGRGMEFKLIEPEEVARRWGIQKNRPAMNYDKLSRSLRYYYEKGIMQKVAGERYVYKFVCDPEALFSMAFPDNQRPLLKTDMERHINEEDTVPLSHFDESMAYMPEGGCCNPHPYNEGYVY
# Sequence of ETV5 (P41161 whole entry): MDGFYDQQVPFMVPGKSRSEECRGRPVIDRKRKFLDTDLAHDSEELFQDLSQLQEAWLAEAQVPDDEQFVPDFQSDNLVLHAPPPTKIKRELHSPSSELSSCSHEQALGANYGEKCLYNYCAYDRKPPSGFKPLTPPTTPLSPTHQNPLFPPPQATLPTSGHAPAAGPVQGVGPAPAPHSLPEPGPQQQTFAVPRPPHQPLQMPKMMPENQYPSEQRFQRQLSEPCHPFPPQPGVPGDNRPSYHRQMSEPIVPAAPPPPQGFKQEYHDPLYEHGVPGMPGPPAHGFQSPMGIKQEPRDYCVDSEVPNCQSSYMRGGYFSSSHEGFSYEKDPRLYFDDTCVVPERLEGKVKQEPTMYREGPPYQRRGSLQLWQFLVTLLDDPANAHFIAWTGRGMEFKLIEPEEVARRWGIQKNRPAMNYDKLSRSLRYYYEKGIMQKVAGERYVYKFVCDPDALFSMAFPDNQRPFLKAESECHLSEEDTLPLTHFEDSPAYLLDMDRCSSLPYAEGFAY
# Sequence of ELF4 (Q99607 whole entry): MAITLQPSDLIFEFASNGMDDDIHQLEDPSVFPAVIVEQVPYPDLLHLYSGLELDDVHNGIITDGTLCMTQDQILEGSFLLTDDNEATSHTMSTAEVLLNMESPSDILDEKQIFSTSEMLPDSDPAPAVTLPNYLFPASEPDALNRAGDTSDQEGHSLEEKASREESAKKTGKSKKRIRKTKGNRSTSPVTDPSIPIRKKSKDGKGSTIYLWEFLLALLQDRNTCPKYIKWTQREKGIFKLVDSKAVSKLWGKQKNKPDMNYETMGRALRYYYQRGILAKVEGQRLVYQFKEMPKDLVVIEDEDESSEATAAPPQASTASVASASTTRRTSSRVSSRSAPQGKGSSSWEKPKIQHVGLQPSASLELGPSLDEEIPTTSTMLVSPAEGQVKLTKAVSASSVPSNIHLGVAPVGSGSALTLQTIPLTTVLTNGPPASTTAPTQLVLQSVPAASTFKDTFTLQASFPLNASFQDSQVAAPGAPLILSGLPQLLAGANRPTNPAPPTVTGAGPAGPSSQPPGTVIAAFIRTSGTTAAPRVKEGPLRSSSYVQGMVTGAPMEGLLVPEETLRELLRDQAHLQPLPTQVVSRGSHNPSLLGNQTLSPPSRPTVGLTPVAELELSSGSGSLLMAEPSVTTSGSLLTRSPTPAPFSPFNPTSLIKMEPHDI
# Sequence of CRX (O43186 whole entry): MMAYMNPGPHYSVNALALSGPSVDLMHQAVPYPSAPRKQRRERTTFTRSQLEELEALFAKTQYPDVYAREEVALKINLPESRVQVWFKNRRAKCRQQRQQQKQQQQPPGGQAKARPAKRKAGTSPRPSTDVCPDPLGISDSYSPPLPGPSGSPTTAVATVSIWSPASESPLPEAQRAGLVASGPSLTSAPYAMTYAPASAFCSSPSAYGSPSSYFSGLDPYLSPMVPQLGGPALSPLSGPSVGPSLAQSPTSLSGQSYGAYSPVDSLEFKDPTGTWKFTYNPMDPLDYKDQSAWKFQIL
# Sequence of ETV6 (P41212 whole entry): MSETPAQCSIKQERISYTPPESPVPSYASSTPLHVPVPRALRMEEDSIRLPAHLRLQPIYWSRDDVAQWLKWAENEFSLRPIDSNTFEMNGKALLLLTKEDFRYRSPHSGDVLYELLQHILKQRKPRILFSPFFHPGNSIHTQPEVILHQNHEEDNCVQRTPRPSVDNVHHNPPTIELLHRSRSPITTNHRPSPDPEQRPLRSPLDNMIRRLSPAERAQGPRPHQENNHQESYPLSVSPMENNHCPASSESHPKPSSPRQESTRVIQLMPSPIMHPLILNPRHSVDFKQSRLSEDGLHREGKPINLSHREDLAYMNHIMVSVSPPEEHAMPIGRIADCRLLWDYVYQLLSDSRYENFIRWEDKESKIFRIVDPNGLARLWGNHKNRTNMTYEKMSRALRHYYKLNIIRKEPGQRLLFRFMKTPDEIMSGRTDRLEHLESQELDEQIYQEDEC
# Sequence of HSF1 (Q00613 whole entry): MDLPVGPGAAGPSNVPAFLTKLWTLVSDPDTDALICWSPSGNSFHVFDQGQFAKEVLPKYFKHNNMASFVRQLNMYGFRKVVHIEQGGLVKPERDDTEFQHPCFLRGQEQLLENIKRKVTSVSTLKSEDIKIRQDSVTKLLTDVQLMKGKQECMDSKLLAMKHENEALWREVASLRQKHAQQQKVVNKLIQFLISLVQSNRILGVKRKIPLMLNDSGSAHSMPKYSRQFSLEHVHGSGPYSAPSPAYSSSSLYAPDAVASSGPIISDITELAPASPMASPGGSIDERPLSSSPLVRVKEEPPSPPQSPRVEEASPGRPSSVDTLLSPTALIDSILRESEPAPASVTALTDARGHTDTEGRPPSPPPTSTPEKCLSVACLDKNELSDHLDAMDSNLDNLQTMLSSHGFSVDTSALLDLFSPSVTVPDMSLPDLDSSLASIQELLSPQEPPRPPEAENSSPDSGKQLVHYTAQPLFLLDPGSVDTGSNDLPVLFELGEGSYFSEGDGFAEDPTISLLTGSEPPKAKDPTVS
sequence,measurement,setting,value
TTGGTA,binding signal,FEV,"1.17 fold enrichment (6-mer frequency, TF over GST control)"
same,binding signal,ETV5,"1.23 fold enrichment (6-mer frequency, TF over GST control)"
same,binding signal,HSF1,"1.16 fold enrichment (6-mer frequency, TF over GST control)"
same,binding signal,SPIC,"1.2 fold enrichment (6-mer frequency, TF over GST control)"
same,binding signal,ELF4,"1.25 fold enrichment (6-mer frequency, TF over GST control)"
same,binding signal,ELK4,"1.34 fold enrichment (6-mer frequency, TF over GST control)"
same,binding signal,ETV2,"1 fold enrichment (6-mer frequency, TF over GST control)"
same,binding signal,ELF3,"1.25 fold enrichment (6-mer frequency, TF over GST control)"
same,binding signal,CRX,"1.34 fold enrichment (6-mer frequency, TF over GST control)"
same,binding signal,ETV1,"1.24 fold enrichment (6-mer frequency, TF over GST control)"
same,binding signal,ERF,"1.21 fold enrichment (6-mer frequency, TF over GST control)"
same,binding signal,ETV3L,"1.32 fold enrichment (6-mer frequency, TF over GST control)"
same,binding signal,ETS2,"1.23 fold enrichment (6-mer frequency, TF over GST control)"
same,binding signal,SPDEF,"1.23 fold enrichment (6-mer frequency, TF over GST control)"
same,binding signal,ETV7,"1.23 fold enrichment (6-mer frequency, TF over GST control)"
same,binding signal,ELF5,"1.17 fold enrichment (6-mer frequency, TF over GST control)"
same,binding signal,ETV3,"1.18 fold enrichment (6-mer frequency, TF over GST control)"
same,binding signal,ETV6,"1.19 fold enrichment (6-mer frequency, TF over GST control)"
